# Source: the supplement of paper PMC8728848
# The entries come from a sample that favours the strongest signals as a whole.
# B1: CPA (Cicer arietinum) (protein)
# chain: MAFSYLNLVLVTLTTLFFLQTTKVKSQKSVSFHITNFTISRPSITLQGTAEFLPNVLLLNDIEHPVFVVGRALYSKPITLWNNKTGKVASFVTSFTFDVQDLKKTVPGHGLVFFLAPSGSEIPFSSDGGNLGVVDGKNAFNRFVGVEFDNFVNSWDPKYSHVGINVNSLISTKTVKWNRVSGELVKVSIVYDSVSTTLTVIVTYKNGQISILSQLVDLKAVLPDTVNIGFSASTTLVSPRQLHNIHSWSFTSTFET
# Tests used:
# Assay in all cases: glycan array binding signal (z-score within array); higher = stronger binding
# Conditions in all cases: glycan notation: IUPAC condensed, linker removed
# [1] = target: Gal3S(b1-3)GalNAc
# Summary of the method: (§1)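 Arrays were curated from the Consortium for Functional Glycomics database, 3228 in total, and kept only where the protein sequence was available. Binding is expressed as a within-array Z-score. This score was averaged across arrays of the same protein sequence at different concentrations or buffers and across linkers, and negative values can be read as non-binding.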
# [2] = target: Gal6S(b1-4)Glc
# Summary of the method: as §1
# [3] = target: GalNAc(b1-4)GlcNAc(b1-2)Man
# Summary of the method: as §1
# [4] = target: Glc(b1-6)Glc
# Summary of the method: as §1
# [5] = target: GlcNAc(a1-4)Gal(b1-4)GlcNAc
# Summary of the method: as §1
# [6] = target: GlcNAc(b1-3)Man
# Summary of the method: as §1
# [7] = target: Kdn(a2-3)Gal(b1-4)Glc
# Summary of the method: as §1
# [8] = target: Kdn(a2-3)Gal(b1-4)GlcNAc
# Summary of the method: as §1
# [9] = target: Man(a1-2)Man(a1-3)[Man(a1-2)Man(a1-6)]Man
# Summary of the method: as §1
# [10] = target: Man(a1-3)[Man(a1-6)]Man
# Summary of the method: as §1
# [11] = target: Man(a1-3)[Man(a1-6)]Man(a1-6)[Man(a1-2)Man(a1-3)]Man(b1-4)GlcNAc(b1-4)GlcNAc
# Summary of the method: as §1
# [12] = target: MurNAc(b1-4)GlcNAc
# Summary of the method: as §1
# [13] = target: Neu5Ac(a2-3)Gal
# Summary of the method: as §1
# [14] = target: Neu5Ac(a2-3)Gal(b1-3)GalNAc(b1-3)Gal(a1-4)Gal(b1-4)Glc
# Summary of the method: as §1
# [15] = target: Neu5Ac(a2-3)Gal(b1-3)GlcNAc(b1-2)Man(a1-3)[GlcNAc(b1-4)][Neu5Ac(a2-3)Gal(b1-3)GlcNAc(b1-2)Man(a1-6)]Man(b1-4)GlcNAc(b1-4)GlcNAc
# Summary of the method: as §1
# [16] = target: Neu5Ac(a2-3)Gal(b1-4)GlcNAc(b1-3)Gal
# Summary of the method: as §1
# [17] = target: Neu5Ac(a2-3)Gal(b1-4)GlcNAc(b1-3)Gal(b1-4)GlcNAc(b1-3)Gal(b1-4)GlcNAc(b1-2)Man(a1-3)[Neu5Ac(a2-3)Gal(b1-4)GlcNAc(b1-3)Gal(b1-4)GlcNAc(b1-3)Gal(b1-4)GlcNAc(b1-2)Man(a1-6)]GalNAc
# Summary of the method: as §1
# [18] = target: Neu5Ac(a2-3)Gal(b1-4)[Fuc(a1-3)]GlcNAc(b1-3)GalNAc
# Summary of the method: as §1
# [19] = target: Neu5Ac(a2-3)[GalNAc(b1-4)]Gal(b1-4)Glc
# Summary of the method: as §1
# [20] = target: Neu5Ac(a2-6)Gal(b1-4)GlcNAc(b1-2)Man(a1-3)[Neu5Ac(a2-6)Gal(b1-4)GlcNAc(b1-2)Man(a1-6)]Man(b1-4)GlcNAc(b1-4)GlcNAc
# Summary of the method: as §1
# [21] = target: Neu5Ac(a2-6)Gal(b1-4)GlcNAc(b1-3)Gal(b1-4)GlcNAc(b1-3)[Neu5Ac(a2-6)Gal(b1-4)GlcNAc(b1-3)Gal(b1-4)GlcNAc(b1-6)]GalNAc
# Summary of the method: as §1
# [22] = target: Neu5Ac(a2-6)Gal(b1-4)GlcNAc(b1-3)[Neu5Ac(a2-6)Gal(b1-4)GlcNAc(b1-6)]GalNAc
# Summary of the method: as §1
# [23] = target: Neu5Ac(a2-6)GalNAc(b1-4)GlcNAc6S
# Summary of the method: as §1
# [24] = target: Neu5Ac(a2-6)GlcNAc(b1-4)GlcNAc(b1-4)GlcNAc
# Summary of the method: as §1
# [25] = target: Neu5Ac(a2-8)Neu5Ac(a2-3)Gal(b1-4)Glc
# Summary of the method: as §1
# [26] = target: Neu5Ac(a2-8)Neu5Ac(a2-3)Gal(b1-4)GlcNAc
# Summary of the method: as §1
# [27] = target: Neu5Ac(a2-8)Neu5Ac(a2-8)Neu5Ac(a2-3)Gal(b1-4)Glc
# Summary of the method: as §1
# [28] = target: Neu5Gc(a2-3)Gal(b1-4)GlcNAc
# Summary of the method: as §1
binder,measurement,setting,value
B1,glycan array binding signal (z-score),[1],-0.183
same,glycan array binding signal (z-score),[2],0.138
same,glycan array binding signal (z-score),[3],1.55
same,glycan array binding signal (z-score),[4],-0.614
same,glycan array binding signal (z-score),[5],2.25
same,glycan array binding signal (z-score),[6],-0.558
same,glycan array binding signal (z-score),[7],-0.762
same,glycan array binding signal (z-score),[8],-0.585
same,glycan array binding signal (z-score),[9],-0.461
same,glycan array binding signal (z-score),[10],-0.635
same,glycan array binding signal (z-score),[11],4.19
same,glycan array binding signal (z-score),[12],0.406
same,glycan array binding signal (z-score),[13],-0.529
same,glycan array binding signal (z-score),[14],-0.601
same,glycan array binding signal (z-score),[15],-0.065
same,glycan array binding signal (z-score),[16],-0.66
same,glycan array binding signal (z-score),[17],6.81
same,glycan array binding signal (z-score),[18],-0.322
same,glycan array binding signal (z-score),[19],-0.34
same,glycan array binding signal (z-score),[20],-0.503
same,glycan array binding signal (z-score),[21],3.34
same,glycan array binding signal (z-score),[22],-0.588
same,glycan array binding signal (z-score),[23],-0.452
same,glycan array binding signal (z-score),[24],2.61
same,glycan array binding signal (z-score),[25],-0.501
same,glycan array binding signal (z-score),[26],-0.647
same,glycan array binding signal (z-score),[27],-0.579
same,glycan array binding signal (z-score),[28],-0.402
